Several values for one entry are separate records, joined by “and”; a condition that tells them apart may be missing. Identical values can stand only once. Like-named read-outs stand apart in the source and are kept apart here.
Columns and labels:
[1] = tested on: TAOK2; details: concentration: 1 μM, replicates: in singlicate; n = 1
[2] = tested on: TAOK3; details: concentration: 1 μM, replicates: in singlicate, n = 1
[3] = tested on: TBK1; details: concentration: 1 μM, replicates: in singlicate, n = 1
[4] = tested on: TEC; details: concentration: 1 μM, replicates: in singlicate; n = 1
[5] = tested on: TESK1; details: concentration: 1 μM, replicates: in singlicate, n = 1
[6] = tested on: TGFBR1; details: n = 1
[7] = tested on: TGFBR2; details: concentration: 1 μM, replicates: in singlicate; n = 1
[8] = tested on: TIE1; details: concentration: 1 μM, replicates: in singlicate, n = 1
[9] = tested on: T1, TIE2; details: concentration: 1 μM, replicates: in singlicate; n = 1
T1 construct: gene TEK

[10] = tested on: TLK1; details: concentration: 1 μM, replicates: in singlicate, n = 1
[11] = concentration: 1 μM, replicates: in singlicate
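Also: KINOMEscan kinase panel screen.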

Structure (SMILES)	%Inh [1] [%]	%Inh [2] [%]	%Inh [3] [%]	%Inh [4] [%]	%Inh [5] [%]	%Inh [6, 11] [%]	%Inh [7] [%]	%Inh [8] [%]	%Inh [9] [%]	%Inh [10] [%]	%Inh ([6]; 1 µM) [%]	%Inh ([2]; 1 µM)	%Inh ([3]; 1 µM)	%Inh ([5]; 1 µM)	%Inh ([8]; 1 µM)	%Inh ([10]; 1 µM)
[2H]C([2H])(c1cccc(C(F)(F)F)c1C)n1ccn2c(=O)nc(N3CCOCC3)cc12 [GSK2336394]	0	0	10	0	26	5	32	11	0	0						
COc1cc(Nc2nccc(N3CCC(NC(=O)c4cccc(NC(C)=O)c4)C3)n2)cc(OC)c1OC (stereo not shown) [GSK1379754]	0	0	17	0	15	0	0	61	0	0						
c1ccc(-c2n[nH]cc2-c2ccnc3ccccc23)nc1 [GW271431]	0	0	12	0	20		72	3	0	2	90.1					
CSc1ccc(-c2cc3ncnc(SCC(=O)O)c3s2)cc1	0	0	0	0	0	0	12	0	0	2						
Cn1ccc2ncnc(Oc3ccc(NC(=O)Nc4ccncc4)c(Cl)c3)c21	0	0	22	0	0	10	0	0	5	0						
COc1ccc(Nc2nccc(N3CCC(NC(=O)Nc4cccc(C(C)=O)c4)C3)n2)cc1 (stereo not shown) [GSK1379731]	0	0	0	0	30	0	0	0	0	0						
COC(=O)Nc1nc2cc(Oc3ccc(NC(=O)Nc4cc(F)ccc4F)cc3)ccc2[nH]1.Cl [GW701424]	0	0	9	0	73	27	0	93.2	73	0						
Cn1cc(-c2ccc3c(c2)CCN3C(=O)Cc2ccccc2Cl)c2c(N)ncnc21 [GSK2608885]	0	47	14	100	43	8	23	96	97.4	29						
Fc1ccc(-c2nn3c(OCC(F)(F)F)cccc3c2-c2ccncc2)cc1 [GW514784]	0	0	0	0	13	39	55	0	0	0						
Cl.Oc1cccc(Nc2ccnc3cc(-c4ccncc4)ccc23)c1 [GW494601]	0	0	9	1	16	76	99.5	50	48	0						
Cc1nnc(-c2ccc3ncc(-c4ccc(S(C)=O)cc4)n3c2)o1 (stereo not shown)	0	0	15	7	0	9	0	5	6	23						
N#Cc1ccc(-c2cc(-c3c[nH]nc3-c3ccccn3)ccn2)cc1 [GW693028]	0	0	6	44	23		83	0	0	0	87					
NS(=O)(=O)CCc1cccc(Nc2nccc(-c3c(-c4cccc(NC(=O)c5c(F)cccc5F)c4)nn4ccccc34)n2)c1 [GSK336735]	32	88	15	95.6	50	3	20	96.8	91.1	8						
COc1ccc(Nc2nccc(N3CCC(NC(=O)Nc4cc(C)ccc4C)C3)n2)cc1 (stereo not shown) [GSK1379741]	0	0	0	20	14	0	0	0	0	0						
O=C(Nc1cccc(-c2nn3ncccc3c2-c2ccnc(Nc3cccc(C(F)(F)F)c3)n2)c1)c1c(F)cccc1F [GSK299495]	41	63	6	96.8	15	8	1	10	0	0						
Cc1c(Cn2c(C)nn3c(=O)cc(N4CCOC(C)C4)nc23)cccc1C(F)(F)F (stereo not shown) [GSK2344444]	0	0	0	0	0	0	0	7	0	0						

Structure (SMILES)	%Inh [1] [%]	%Inh [2] [%]	%Inh [3] [%]	%Inh [4] [%]	%Inh [5] [%]	%Inh [6, 11] [%]	%Inh [7] [%]	%Inh [8] [%]	%Inh [9] [%]	%Inh [10] [%]	%Inh ([6]; 1 µM) [%]	%Inh ([2]; 1 µM)	%Inh ([3]; 1 µM)	%Inh ([5]; 1 µM)	%Inh ([8]; 1 µM)	%Inh ([10]; 1 µM)
N#Cc1c(N2CCOCC2)sc(-c2ccn[nH]2)c1-c1ccc(Cl)cc1	0	0	12	12	0	19	0	0	5	11						
CCc1nc(-c2cccc(C)c2)c(-c2ccnc(NCc3ccccc3)c2)s1	0	0	13	9	0	2	0	13	0	22						
COCCNC(=O)c1ccc(-c2cc(C(=O)NC3CC3)cc(F)c2C)cc1 [GW868318]	16	32	34	11	26	0	6	17	17	14						
O=C(Nc1n[nH]c2cc(-c3cccc(F)c3)ccc12)C1CC1 [SB-735464]	32	8	10	0	17	5	0	0	16	16						
COc1ccc(Nc2ncc(C#N)c(Nc3ccccc3C(N)=O)n2)cc1N1CCN(C)CC1.Cl [GSK1558669]	51	91.3	99.5	93.5	67	46	27	98.5	97.2	96.2						
O=C1Cc2cc(Nc3nc(NCc4cccc(S(=O)(=O)C(F)(F)F)c4)ncc3C(F)(F)F)ccc2N1	0	0	0	0	0	0	2	0	0	0						
CNc1ncnc2[nH]ncc12 [SKF-18355]	24	0	30	0	10	47	0	0	2	0						
CCCCCc1nc2c(N)ncnc2n1CCCCC [SKF-97255]	18	0	42	6	14	3	11	0	19	0						
Cl.Nc1ncnc2occ(-c3ccc(NC(=O)Nc4cc(C(F)(F)F)ccc4F)cc3)c12 [SB-707548]	22	17	35	4	17	33	0	98.7	99.8	14						
NCCNS(=O)(=O)c1ccc(-c2ccnc3[nH]ccc23)cc1 [GSK977617]	0			0		0	0		0			0% and 2%	27% and 24%	14% and 13%	32% and 23%	36% and 13%
COc1cc2c(cc1OC[C@@H](O)CO)ncc1c3ccc(C#N)cc3[nH]c21	0	0	68	0	0	23	0	0	0	11						
CCn1cnc2c(N)ncnc21 [GW345098]	4	0	39	11	4	0	12	6	2	22						
COc1ccc(S(=O)(=O)NC2CCN(c3cc(C)nc(Nc4cccc(C#N)c4)n3)CC2)cc1.O=C(O)C(F)(F)F [GSK1653539]	0	0	11	10	5	0	0	0	0	8						
Cc1cccc(Cn2ccn3c(=O)cc(N4CCOCC4)nc23)c1 [GSK2297542]	5	0	10	11	39	3	0	0	0	16						
COc1cc2c(cc1OCCN1CCN(C)CC1)ncc1c3ccc(C#N)cc3[nH]c21	13	0	83	0	0	0	0	0	6	37						

Reference: publication PMC5540273 (PLoS ONE, 2017)
